# SUMO Mot1 rescue: SUMOylation pathway inhibition by Mot1-301 growth rescue | S. cerevisiae Mot1-301 growth rescue, ATP luminescence, 38.5C; percent above DMSO median, 100 means doubled | growth rescue, % at 18.8 µM | 320,000 compounds, 1% hits;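 active means every valid replicate shows activation above 250% relative to neutral control wells; inactive means the rest, any valid replicate at or below 250%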;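 further: OY570 slx delta 5 strain wells were the positive control but not used for scaling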
# NALP3 yeast inh: inhibitors of NALP3 inflammasome in yeast; Yeast reconstituted NLRP3/ASC/caspase-1, beta-gal luminescence, 24 h; inhibition, % at 10 µM; 330,000 compounds, 0.39% hits; AID 2825;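 active means inhibition of 50% or more; inactive means inhibition below 50%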;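 further: plate controls were induced DMSO wells for no effect and uninduced yeast grown without galactose for full effect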
# CHT inh: human CHT choline transport inhibition; CHT-expressing cells, membrane potential dye, choline response; active compounds read low; AID 488975; 310,000 compounds, 0.86% hits; B-score at 10 µM;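 active means B-score over 3 SD under the library average, and starting fluorescence ratio not unusually high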;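 further: choline stimulus applied at its EC90 after an EC20 pre-addition; B-score computed on integrated fluorescence ratio after choline addition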
# Target sequence (Q9GZV3 whole entry, looked up): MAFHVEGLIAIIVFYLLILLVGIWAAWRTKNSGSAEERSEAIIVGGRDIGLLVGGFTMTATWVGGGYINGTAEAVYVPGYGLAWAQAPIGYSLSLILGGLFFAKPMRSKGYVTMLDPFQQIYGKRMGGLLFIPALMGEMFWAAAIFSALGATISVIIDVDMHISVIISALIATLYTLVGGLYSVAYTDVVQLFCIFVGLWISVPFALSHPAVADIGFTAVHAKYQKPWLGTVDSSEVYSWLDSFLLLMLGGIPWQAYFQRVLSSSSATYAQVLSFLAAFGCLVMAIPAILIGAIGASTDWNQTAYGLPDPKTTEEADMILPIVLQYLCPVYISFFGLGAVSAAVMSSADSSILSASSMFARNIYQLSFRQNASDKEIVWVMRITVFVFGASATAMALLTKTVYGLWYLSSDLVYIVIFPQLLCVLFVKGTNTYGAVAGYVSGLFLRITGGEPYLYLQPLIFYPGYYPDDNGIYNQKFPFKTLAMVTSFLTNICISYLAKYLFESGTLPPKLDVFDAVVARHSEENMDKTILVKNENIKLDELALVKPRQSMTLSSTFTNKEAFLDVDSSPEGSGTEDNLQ
# CHT allo act: allosteric activators of human choline transporter CHT; 310,000 compounds, 0.49% hits; B-score at 10 µM; CHT-expressing cells, membrane potential dye, choline EC20; active compounds read high; LV-AA mutant CHT in HEK293 cells;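 active means initial fluorescence not abnormally high and integrated response B-score, plate-corrected, over 3 SD above library mean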
# Bfl-1 A1 inh: inhibitors of the anti-apoptotic protein A1, read as caspase activation | 330,000 compounds, 0.066% hits | caspase activation, % (no concentration beside the values) | MEF A1-2A-BIM cells, Caspase-Glo 3/7 luminescence, 3 h; percent of clofoctol response, vehicle zero;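 active means over half of replicate activation scores above 10%, or exactly half above 10 with the replicate mean above 10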
# NALP1 yeast inh: NALP1 inhibition; 280,000 compounds, 0.61% hits; inhibition, % at 10 µM; AID 2071; S. cerevisiae NALP1/ASC/caspase-1 growth, X-gal OD620, 72 h; in the data active means inhibition mostly above about 24%, no sharp cut-off; inactive means mostly below about 32%
# CHT activ conf: confirmation of human choline transporter (CHT) activators; shares compounds with CHT allo act; CHT-expressing cells, membrane potential dye fluorescence (FDSS); % of choline EC20–EC90 response window; HEK293 expressing CHT LV-AA mutant; choline added at its EC20; activation, % at 10 µM; 2,500 compounds, 91% hits; AID 504833;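 active means primary screen active, with duplicate mean activation above negative control mean plus 3 SD, cut at about 11% in these data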
# HEK293 MP dye: CHT activator counter-screen hit in parental HEK293 cells | membrane potential dye fluorescence (FDSS); measured after EC20 choline addition | 2,500 compounds, 62% hits | AID 623908 | shares compounds with CHT allo act | ratio readout change at 10 µM, hits read low;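 active means duplicate-averaged ratio beyond 3 SD from buffer wells, up or down, though filed actives are nearly all decreases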
# * = called active by the depositor; i = inactive; . = no result shown. Sampled rows, rich in hits. Any-hit rate of the full collection: about 3%.
SMILES,SUMO Mot1 rescue,NALP3 yeast inh,CHT inh,CHT allo act,Bfl-1 A1 inh,NALP1 yeast inh,CHT activ conf,HEK293 MP dye
CN(C)c1ccc(NC(=S)c2ccc3ccccc3n2)cc1,-6,29,i,i,0,-11,.,.
O=C(Nc1nc2ccccc2n1CCN1CCCCC1)c1ccco1,-6,15,i,8.1*,0,0,29*,-41*
O=C(CCc1nc(-c2ccc(Cl)cc2)no1)NCc1ccccc1CN1CCOCC1,-10,7,.,.,-1,.,.,.
CN(C(=O)c1ccc(Br)o1)C1CCCCC1,3,-2,i,i,0,11,.,.
Cn1ccnc1-c1ccc(-c2nccn2C)cc1,-5,4,i,10*,0,14,64*,-76*
Cc1cc(NC(=O)c2cnn3cccnc23)no1,38,16,i,7.7*,-1,-12,63*,-54*
O=C1CCN(Cc2ccccc2)CCN1[C@H](COc1ccccc1)Cc1ccccc1,0,18,i,6.7*,2,6,24*,i
CC1CCC(C(C)C)C(OC(=O)C[n+]2cc(-c3ccc(Cl)cc3)n3c2CCC3)C1 (configuration not stated),-22,-1,i,14*,1,.,83*,i
CCc1cccc(CC)c1-n1c(SCC(=O)N2CCc3ccccc3C2)nnc1-c1cccnc1,-2,19,i,i,0,12,8,i
C#CCN(C(=O)c1ccc(OC)c(OC2CCN(C(C)C)CC2)c1)C1CCCCC1,-13,5,i,i,1,6,.,.
O=C(CN1CCN(CC(=O)Nc2ccccc2Cl)CC1)Nc1ccc(F)c(F)c1,97,14,i,i,0,22,.,.
C#CCn1c(O)c(N=NC(=O)CNC(=O)c2cccnc2)c2ccccc21,10,12,i,i,0,3,.,.
O=C(C1CCN(C2CCN(Cc3ccsc3)CC2)CC1)N1CCOCC1,12,28,i,i,0,-5,.,.
O=C(c1ccc(CS(=O)c2ccccc2Cl)o1)N1CCN(c2ccccn2)CC1 (configuration not stated),1,16,i,i,0,-14,.,.
CCN1CCCC1CNC(=O)CSc1cc(=O)n(C)c2cc(Cl)ccc12 (configuration not stated),.,-3,i,i,2,3,50*,-34*
COC(C(=O)Nc1ccnn1C1CCN(C(=O)c2cccc(F)c2)CC1)c1ccccc1 (configuration not stated),-10,4,i,i,1,14,.,.
COC(=O)c1ccc(C)c(NS(=O)(=O)c2ccc(OC)cc2)c1,186,-6,i,8.1*,1,2,48*,i
CC(=O)c1cnc(Nc2nc(C)c3ccccc3n2)nc1C,13,-10,i,i,0,8,44*,-45*
Cc1ccc(NC(=O)CCn2c(=S)oc3ccccc32)cc1F,2,2,i,i,0,17,.,.
COc1cc(-c2nc3cccc(C)n3c2NCC2CCCO2)ccc1O (configuration not stated),-17,-15,i,6.7*,-1,-6,36*,-40*
COc1cc(NC(=O)c2ccccc2)c(C)cc1NC(=O)CC(CC(=O)O)c1ccccc1 (configuration not stated),-6,15,i,i,1,1,.,.
c1ccc(Cn2c[n+](Cc3ccccc3)c3ccccc32)cc1,-11,-2,i,i,0,-30,46*,i

# Bioassay records from PubChem.
